# HTR5A ag = activates human HTR5A in OPRM1-OPRD1 agonist counter-screen | P47898 | HTR5A agonist assay, luminescence, cell-based | activation, % at 9.3 µM | 340,000 compounds, 0.61% hits; in the data active means activation mostly above about 9.5%, no sharp cut-off; inactive means mostly below about 7.6%;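 further: 0% = cells with vehicle only and 100% = reference agonist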
# MOR-DOR ag = agonists of human mu-delta opioid receptor heterodimerization; P35372+P41143; cells, OPRM1-OPRD1 heterodimerization, luminescence; activation, % at 9.3 µM; 340,000 compounds, 0.3% hits; AID 504326;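 further: 0% = vehicle-treated cells and 100% = reference agonist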
# HTR5A inv ctr = counter-screen for OPRM1-OPRD1 inverse agonists: human HTR5A inverse agonism | P47898 | HTR5A cell line, luminescence | inhibition, % at 9.3 µM | 340,000 compounds, 0.083% hits; in the data active means inhibition mostly above about 23%, no sharp cut-off; inactive means mostly below about 18%;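 further: 0% = cells with DMSO and 100% = no-cell wells with DMSO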
# MOR-DOR inv ag = mu-delta opioid heterodimer inverse agonism | P35372+P41143 | AID 504357 | cell-based MOR-DOR heterodimer luminescence | 340,000 compounds, 0.21% hits | inhibition, % at 9.3 µM; in the data active means inhibition above about 22%, passing the limit was not always enough;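 further: 0% = cells with DMSO and 100% = wells without cells with DMSO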
# OPRM1-D1 ag cf = OPRM1-OPRD1 heterodimer agonism, confirmation. shares compounds with MOR-DOR ag. cells, MOR-DOR heterodimerization, luminescence complementation. activation, % at 9.3 µM. 830 compounds, 45% hits. AID 504904;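 further: 0% = vehicle-treated cells and 100% = reference agonist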
# HTR5A ag counter = activates human HTR5A in OPRM1-OPRD1 agonist counter-screen; activation, % at 9.3 µM; HTR5A agonist counterscreen, cell luminescence; shares compounds with MOR-DOR ag; 830 compounds, 8% hits; in the data active means activation above about 17%;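 further: 0% = vehicle-treated cells and 100% = reference agonist response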
# Active calls of the source: *; i = inactive; . = no result given. An excerpt weighted towards active compounds, which were near 1.1% of everything screened. Unless noted, no stated cut-off is given here; in the data, active means activation above about 18%; inactive means the rest.
SMILES,HTR5A ag,MOR-DOR ag,HTR5A inv ctr,MOR-DOR inv ag,OPRM1-D1 ag cf,HTR5A ag counter
COc1ccc(C(CNC(=O)c2cccc(NS(=O)(=O)c3ccc(C)c(F)c3)c2)N(C)C)cc1 (configuration not stated),-3.0,69.8*,7.2,-362.8,1.3,-1.6
Cc1oc2c(c1C(=O)c1ccccc1)C(=O)C(=O)c1ccccc1-2,1.0,18.1*,-2.2,-89.5,20.9*,5.3
OC(CNC1CCCc2ccccc21)COc1c(Cl)cccc1Cl (configuration not stated),-0.2,19.7*,0.7,-142.2,4.3,15.6
COC(=O)C(Cc1cccc(C)n1)(c1ccccc1)c1ccccc1,0.1,113.5*,-0.3,i,153.2*,2.4
Cc1cccc(NC(=S)N/N=C2/CCCCc3ccccc32)c1,-12.2,-3.0,42.7,16.2,.,.
COc1ccc(/C=C/C(=O)NC(=S)NCCc2ccc(OC)c(OC)c2)cc1,5.1,29.9*,-4.9,-168.3,54.8*,3.0
O=C(NC1CCN(Cc2ccc(Cl)cc2Cl)CC1)c1ccccc1,6.0,18.2*,-23.1,-85.6,25.8*,3.7
Cc1ccc(-n2nnnc2SCC(=O)NCC2(N3CCOCC3)CCCCC2)c(C)c1,-2.4,1.5,7.9,-9.5,.,.
Cc1ccc(NC(=O)CNCC(c2ccccc2)N(C)C)cc1F (configuration not stated),2.6,39.5*,16.0,-205.5,-2.0,-2.8
O=C(CN1C(=O)NC2(CCCC2)C1=O)N1CCN(S(=O)(=O)c2ccccc2F)CC1,-6.7,-3.4,16.2,17.6,.,.
CCn1cc(CN2CCC(n3nccc3NC(=O)CCc3ccccc3)CC2)cn1,1.5,30.9*,-5.4,-176.4,17.7,0.3
Cc1ccc(/C=N/NC(=O)c2cccc(S(=O)(=O)Nc3cccc(Cl)c3)c2)o1,0.3,19.1*,15.6,-95.6,21.5*,10.1
NC(N)=NC(=O)c1nc(Cl)c(N2CCCCCC2)nc1N,-3.2,72.0*,11.3,-389.4,94.7*,-2.2
CC(C)C(=O)NC(C)C(c1cccs1)N1CCN(c2ccccc2)CC1 (configuration not stated),7.0,30.0*,-29.1,-176.8,28.8*,4.2
CCn1c(-c2ccccc2)c(C(=O)CCl)c2ccccc21,14.3,66.5*,33.0,-331.1,-1.7,5.7
COc1ccc(CNC[C@@H](CCCCN(C)Cc2ccc(OC)cc2)N2C[C@H](c3ccccc3)N(CCc3ccc(Cl)c(Cl)c3)C(=O)C2=O)cc1,21.2*,81.2*,-57.1,-473.4,126.9*,32.8*
CC(C)N(C(=O)COC(=O)c1ccccc1C(=O)c1ccc(Cl)c([N+](=O)[O-])c1)C(C)C,-1.7,-1.3,-15.4,7.0,.,.
CCOC(=O)c1ccc(-c2ccc3c(=O)c4ccccc4n(C)c3c2)cc1F,-4.7,-0.6,-41.0,3.0,.,.
CCC(CC)C(=O)Nc1cccc(-c2ccc3nncn3n2)c1,0.0,-2.0,7.3,10.2,.,.
CN(C)C(CNC(=O)CCNS(=O)(=O)c1ccccc1C(F)(F)F)c1ccccc1 (configuration not stated),1.9,25.3*,-5.4,-104.3,29.1*,2.6
CCn1c(O)c(/C=N/N=C/c2ccc(OC)cc2)c2cc(C3=NNC(=O)CC3)ccc21,4.7,-1.4,13.8,7.3,.,.
O=C(c1sc2ccccc2c1Cl)N(Cc1ccccc1)C1CCS(=O)(=O)C1 (configuration not stated),-2.5,29.0*,0.0,-146.0,26.8*,5.3
CC(C)C1NC(=S)N(Cc2ccccc2)C1=O (configuration not stated),-2.0,-1.5,8.8,8.7,.,.
CN(Cc1cnc2nc(N)nc(N)c2n1)c1ccc(C(=O)NC(CCC(=O)O)C(=O)O)c2ccccc12 (configuration not stated),2.5,-1.2,-9.6,5.1,.,.
CC(OC(=O)COc1ccc(C#N)cc1)C(=O)Nc1ccc(Cl)cn1 (configuration not stated),2.1,-1.9,-5.9,12.1,.,.
SMILES,HTR5A ag,MOR-DOR ag,HTR5A inv ctr,MOR-DOR inv ag,OPRM1-D1 ag cf,HTR5A ag counter
COc1cc(C(=O)Nc2nc3ccc(S(C)(=O)=O)cc3s2)cc(OC)c1C,5.5,37.3*,-15.1,-198.2,14.0,8.8
Cc1ccc2c(C)c(C(=O)N(Cc3cccs3)C3CCS(=O)(=O)C3)oc2c1 (configuration not stated),1.1,47.3*,-17.8,-281.5,75.1*,3.3
COc1ccc(Cl)cc1NS(=O)(=O)c1cccc(C(=O)NC2CCN(Cc3ccccc3)CC2)c1,-0.2,18.4*,0.5,-76.1,25.8*,1.2
Cn1cccc1C(=O)NCC(c1ccc(F)cc1)N1CCOCC1 (configuration not stated),-5.9,-1.7,-19.0,8.9,.,.
O=S(=O)(NC(=NC1CCCCC1)c1ccccc1)c1ccccc1,3.7,-1.5,0.6,8.0,.,.
CCCCn1c(N)c(N(Cc2ccccc2OC)C(=O)c2c(CC)noc2C)c(=O)[nH]c1=O,1.8,-2.0,-17.3,10.5,.,.
CC(C)c1c(C(=O)N/N=C/c2cccc(OCc3ccccc3)c2)nnn1-c1nonc1N,-3.0,3.1,-14.3,-16.7,.,.
CN(C)C(CNC(=O)CCS(=O)(=O)c1ccccc1)c1ccccc1 (configuration not stated),-0.9,59.6*,3.2,-270.3,4.0,2.5
CCN(CC)S(=O)(=O)c1cccc(C(=O)N/N=C(\C)c2cccs2)c1,0.6,-1.1,-1.6,5.6,.,.
CCCc1c(C(=O)Nc2ccc(C(F)(F)F)cc2)cnn1-c1ccccc1,0.5,5.3,-3.0,-25.9,.,.
COc1ccc(-c2csc3ncnc(N4CCN(c5ccccc5Cl)CC4)c23)cc1,-2.0,-1.1,14.1,5.7,.,.
O=C(NCC1CCN(Cc2ccccc2F)CC1)Nc1ccccc1F,-0.5,-0.4,2.0,2.0,.,.
O=C1Nc2ccccc2C1=Nc1ccc(S(=O)(=O)Nc2nccs2)cc1,3.7,0.6,-12.9,-2.6,.,.
CCOC(=O)c1sc2nc(SCC(=O)NCc3ccco3)n(Cc3ccccc3)c(=O)c2c1C,0.0,150.3*,1.6,i,2.1,2.5
CN(CC(=O)Nc1ccc(F)cc1)C(=O)C1Cc2ccccc2CN1S(C)(=O)=O (configuration not stated),-4.3,-3.3,10.5,17.3,.,.
O=C(/C=C/c1ccc(S(=O)(=O)N2CCOCC2)cc1)NC(CO)C(O)c1ccc([N+](=O)[O-])cc1 (configuration not stated),-1.6,-3.5,6.4,17.5,.,.
